# Experimental data published in PubChem BioAssay AID2603 (Johns Hopkins Ion Channel Center, 2010).
# Entries with a potency or affinity are not part of this list. Active and inactive are the calls of the source.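 How the source made its calls: active means a compound that raises KCNQ2 potassium channel current at -35 mV at one or more tested doses; inactive means no rise at any dose.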
# Biological target: Potassium voltage-gated channel subfamily KQT member 2 (Rattus norvegicus) (UniProt O88943)
# Experiment: KCNQ2 channel potentiators, dose response, mechanism study for KCNQ2 potentiator project, cell-based, automated electrophysiology (AID 2603)
# Conditions: KCNQ2-CHO cells, automated patch clamp current potentiation; at 30 µM (top of the series)
# Chain of Potassium voltage-gated channel subfamily KQT member 2 (Rattus norvegicus) (O88943 whole entry, looked up): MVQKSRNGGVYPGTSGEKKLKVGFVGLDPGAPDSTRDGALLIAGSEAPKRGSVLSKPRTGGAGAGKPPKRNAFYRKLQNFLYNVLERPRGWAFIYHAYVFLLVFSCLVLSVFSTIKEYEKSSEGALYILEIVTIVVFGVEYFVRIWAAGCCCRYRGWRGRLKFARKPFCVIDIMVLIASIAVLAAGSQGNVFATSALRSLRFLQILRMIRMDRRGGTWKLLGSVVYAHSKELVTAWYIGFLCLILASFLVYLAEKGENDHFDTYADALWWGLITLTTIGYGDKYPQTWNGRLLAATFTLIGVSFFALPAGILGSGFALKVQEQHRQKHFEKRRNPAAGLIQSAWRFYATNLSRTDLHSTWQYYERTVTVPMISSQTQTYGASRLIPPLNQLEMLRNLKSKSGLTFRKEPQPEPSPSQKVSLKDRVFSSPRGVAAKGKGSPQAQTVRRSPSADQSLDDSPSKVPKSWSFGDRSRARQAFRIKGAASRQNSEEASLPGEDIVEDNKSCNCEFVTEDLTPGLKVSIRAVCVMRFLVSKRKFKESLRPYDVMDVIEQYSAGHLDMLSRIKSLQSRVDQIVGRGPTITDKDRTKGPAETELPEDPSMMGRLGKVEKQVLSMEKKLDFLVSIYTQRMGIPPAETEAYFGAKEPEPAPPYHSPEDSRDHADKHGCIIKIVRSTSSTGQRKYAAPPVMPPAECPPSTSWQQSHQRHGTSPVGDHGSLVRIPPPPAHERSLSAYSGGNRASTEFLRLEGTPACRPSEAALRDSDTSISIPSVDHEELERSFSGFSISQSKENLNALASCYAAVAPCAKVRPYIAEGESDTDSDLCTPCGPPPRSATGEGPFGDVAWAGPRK
row,Compound,potentiation
1,Cc1nn(-c2cccc(C(F)(F)F)c2)c(Cl)c1/C=N/Nc1cccc(C(=O)O)c1,20.9 (inactive)
2,CC1(C)CCc2cc(-c3ccn(S(=O)(=O)c4ccccc4Cl)n3)ccc2O1,48.6 (inactive)
3,COc1ccc(C(=O)CCS(=O)(=O)c2ccc(F)cc2)cc1OC,40.2 (inactive)
4,S=C(NCCc1cccc(Cl)c1)NCc1ccccc1,41.2 (inactive)
5,Oc1c(Br)cc(Br)cc1C=Nc1ccc2[nH]ncc2c1,-1.83 (inactive)
6,O=c1c(O)c(-c2cccs2)oc2ccc(Cl)cc12,-3.59 (inactive)
7,CC1=C(C(=O)OCC2CCCCC2)C(c2cccc(O)c2)NC(=O)N1 (configuration not stated),57
8,CC1=C(C)/C(=N\OS(=O)(=O)c2ccccc2)C=CC1=O,41.9 (inactive)
9,Cc1ccc(C(=O)NC2(O)C(=O)c3ccccc3C2=O)cc1C,41.3 (inactive)
10,CCCCCC/C(C)=C1/SC(=S)NC1=O,16.9 (inactive)
11,O=C(O)c1cc(NN=C2c3ccccc3-c3ccccc32)ccc1Cl,81.9
12,O=C(Cc1ccccc1)Nc1cccc(N2CCCC2)c1,-3.46 (inactive)
13,CC(C)c1ccc2nc(NC(=O)C3CC3)sc2c1,19.3 (inactive)
14,Nc1cc(N2CCCCC2)c(Cl)cc1[N+](=O)[O-],26.9 (inactive)
15,Cc1ccc(C(C2=C(O)CC(C)(C)CC2=O)C2C(=O)CC(C)(C)CC2=O)o1 (configuration not stated),35.1 (inactive)
16,COc1cc(C)c(C(=O)Oc2cc(C)c(C(=O)O)c(O)c2)c(O)c1,72.4
17,CCC(O)(CC)C(=O)N(Nc1ccc(C)cc1)c1ccc(C)cc1,62.7
